The values that follow come from ChEMBL document CHEMBL2218924, “A broad activity screen in support of a chemogenomic map for kinase signalling research and drug discovery” (Biochem J, 2013).

The target in assay [1] is T1, Mitogen-activated protein kinase 12 (Homo sapiens) (UniProt P53778).
T1 sequence (whole entry): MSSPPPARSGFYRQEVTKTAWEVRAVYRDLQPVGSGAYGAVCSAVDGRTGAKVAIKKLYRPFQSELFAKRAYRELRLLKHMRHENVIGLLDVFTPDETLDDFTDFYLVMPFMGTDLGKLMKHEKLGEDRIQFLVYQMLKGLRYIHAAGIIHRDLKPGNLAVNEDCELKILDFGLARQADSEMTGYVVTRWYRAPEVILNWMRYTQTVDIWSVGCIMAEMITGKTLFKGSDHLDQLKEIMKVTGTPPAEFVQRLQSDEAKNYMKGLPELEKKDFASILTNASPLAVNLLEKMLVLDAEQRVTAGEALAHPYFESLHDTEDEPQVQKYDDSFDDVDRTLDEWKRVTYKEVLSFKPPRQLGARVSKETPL
The following applies: at 1 µM.

Assay [2] concerns the target T1, Mitogen-activated protein kinase 12 (Homo sapiens). The note with it: at 10 µM.

With `COc1ccc(S(=O)(=O)N(CCO)c2ccccc2CN(C)C/C=C/c2ccc(Cl)cc2)cc1`, the values for the residual activity in assay [1] and in assay [2] were 99% and 95%, respectively.
The corresponding values for `O=C1NC(=O)c2cc(Nc3ccc(F)cc3)c(Nc3ccc(F)cc3)cc21` are 99% and 82%.
In the same order, the values of `Nc1nc(Nc2ccc(S(N)(=O)=O)cc2)nn1C(=S)Nc1c(F)cccc1F` are 56% and 69%.
In the same order, the values of `O=c1cc(N2CCOCC2)oc2c1ccc1ccccc12` are 104% and 90%.
For `Nc1ncnc2c1c(-c1ccc(Oc3ccccc3)cc1)cn2C1CCCC1`, the residual activity in assay [1] came out at 99%; in assay [2], 97%.
Take `O=C1Nc2ccc(Br)cc2/C1=C\c1cc2c([nH]1)CCCC2`: the figures for the residual activity in assay [1] and in assay [2] were 115% and 102%, respectively.
The corresponding values for `O=C(c1ccccc1)c1ccc(N2CCOCC2)cc1O` are 100% and 100%.
The corresponding values for `CC[n+]1c(/C=C/N(C)c2ccccc2)n(-c2ccccc2)c2ccc(-c3nc4ccccc4s3)cc21` are 111% and 94%.
For `CNc1cc2c(Nc3cccc(Br)c3)ncnc2cn1`, the values for the residual activity in assay [1] and in assay [2] were 105% and 95%, respectively.
Regarding `Nc1nc(Nc2ccc(S(N)(=O)=O)cc2)nn1C(=O)c1c(F)cccc1F`, in assay [2], the residual activity was 67%.
As for `O=C1NC(=O)/C(=C/c2ccc3c(c2)OC(F)(F)O3)S1`, the results for the residual activity in assay [1] and in assay [2] were 110% and 113%, respectively.
On to `O=C(Nc1cccc(Nc2cc(Nc3cccc(C(F)(F)F)c3)ncn2)c1)C1CC1`, for which the results for the residual activity in assay [1] and in assay [2] were 94% and 92%, respectively.
Take `CO[C@@H]1[C@H](N(C)C(=O)c2ccccc2)C[C@H]2O[C@]1(C)n1c3ccccc3c3c4c(c5c6ccccc6n2c5c31)C(=O)NC4`: the residual activity in assay [1] was 104%; in assay [2], 87%.
Turning to `CC(C)n1cnc2/c(=N/c3cccc(Cl)c3)nc(NCCO)[nH]c21`, the residual activity in assay [1] is 96%; in assay [2] it was 99%.
Consider `Oc1cccc(-c2nc(N3CCOCC3)c3oc4ncccc4c3n2)c1`, for which the residual activity in assay [2] came to 86%.
